# From PubChem BioAssay
# FLuc modulator: counter-screen for miR-21 project: firefly luciferase inhibitors or activators; Potency, µM (highest dose often 57.5 µM), for inactives: top-dose activity change, negative = inhibition, actives largely listed as inhibitors; P08659; 360,000 compounds, 6.9% hits; purified FLuc, Km substrates, luminescence inhibition;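 note: plate controls were vehicle for no effect and reference inhibitor for full effect; nearly all actives have a fitted effect of over 55% in size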
# Target sequence (P08659 whole entry, looked up): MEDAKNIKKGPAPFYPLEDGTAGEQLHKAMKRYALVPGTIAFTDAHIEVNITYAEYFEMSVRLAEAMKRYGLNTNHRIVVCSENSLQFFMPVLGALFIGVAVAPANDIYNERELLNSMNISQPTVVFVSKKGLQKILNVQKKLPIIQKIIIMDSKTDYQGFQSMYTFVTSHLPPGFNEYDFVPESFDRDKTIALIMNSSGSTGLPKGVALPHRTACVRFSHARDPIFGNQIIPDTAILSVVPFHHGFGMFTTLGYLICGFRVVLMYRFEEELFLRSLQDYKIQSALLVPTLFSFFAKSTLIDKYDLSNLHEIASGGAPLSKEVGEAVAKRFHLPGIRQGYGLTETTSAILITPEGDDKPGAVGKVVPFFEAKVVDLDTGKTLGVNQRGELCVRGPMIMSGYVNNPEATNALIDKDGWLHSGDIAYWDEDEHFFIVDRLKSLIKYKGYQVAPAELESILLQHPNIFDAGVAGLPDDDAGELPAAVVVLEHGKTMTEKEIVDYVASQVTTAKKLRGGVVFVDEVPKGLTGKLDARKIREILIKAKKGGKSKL
#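 Purified P. pyralis luciferase, 10 nM final, with Km-level 10 uM D-luciferin and 10 uM ATP in 50 mM Tris acetate pH 7.5, 10 mM Mg acetate, 0.01% Tween-20, 0.05% BSA; 6-point qHTS titration about 60 µM downward; luminescence read.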
# NPC1 promoter act: NPC1 promoter activation; 320,000 compounds, 2.4% hits; Potency, µM (titrated, usually from 9.22 µM), inactives show at the top dose activation, most hits filed as activators; Huh7 NPC1 promoter luciferase reporter, 24 h; note: % of control where 0% means no effect; nearly all actives have a fitted effect of over 60% in size
#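 Readout is luciferase luminescence, reflecting NPC1 promoter activation in stably transfected Huh7 cells after 24 h compound exposure at 37 °C in reduced-serum medium with 10% FBS.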
# ELG1 genotoxic: inducers of genotoxicity in HEK293T ELG1-luciferase cells. 330,000 compounds, 1.3% hits. AID 504466. HEK293T ELG1-luciferase reporter, luminescence, 16 h. Potency, µM (titrated, usually from 46 µM), inactives show at the highest dose activity change, positive = activation, hits mostly activators; note: % of control where 0% means no effect; nearly all actives have a fitted effect of over 60% in size
#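 Reporter readout depends on ELG1 protein level, which increases with genetic stress. After 16 hr compound exposure at 37 °C, luciferase activity was quantified using ONE-Glo.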
# Rab9 prom act: activates the Rab9 promoter; Potency, µM (doses to about 9.22 µM), inactives show at the highest dose activation, negative = inhibition, most hits filed as activators; Huh7 Rab9 promoter-luciferase reporter, luminescence, 24 h; 320,000 compounds, 2.8% hits; note: % of control where 0% means no effect; nearly all actives have a fitted effect of over 60% in size
#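 Rab9 promoter-driven luciferase in stably transfected Huh7 cells; 1500 cells/well rested 2 h, exposed to compound in DMSO for 24 h at 37 °C, 5% CO2. Luminescence read 10 min after adding luciferase reagent at ambient temperature.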
# SMN2 splice up: increases expression of the SMN2 splice variant; HEK293 SMN2-luciferase splicing reporter, luminescence, 30-36 h; Potency, µM (highest dose often 46.1 µM), for inactives: at the highest dose activity change, positive = activation, usual class: activators; 210,000 compounds, 2.8% hits; note: % of control where 0% means no effect; nearly all actives have a fitted effect of over 55% in size
#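 HEK293 cells carry an SMN2 minigene-luciferase reporter in which exon 7 inclusion puts luciferase in frame. Cells were seeded at 2000 cells/well, attached for 10-12 hours, then exposed to compounds for 30-36 hours at 37C before ONE-Glo luminescence.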
# Active calls of the source: *; ? = inconclusive; nt = no result shown; [ ] = remark or other dose. Most compounds without a hit are left out; they make up all but 7.4% or so of the library. Calls come from the whole dose curve; as a rule, active = well fitted curve in the direction sought with a large enough effect; inconclusive = small, poorly fitted or top-dose-only effect, or another doubt; inactive = no such curve, though single readings can be large; an effect the other way counts as inactive or inconclusive. Potency is the fitted concentration of half-maximal effect.
SMILES,FLuc modulator,NPC1 promoter act,ELG1 genotoxic,Rab9 prom act,SMN2 splice up
O=C(CCn1c(=O)c2sccc2n(Cc2ccccc2F)c1=O)NCc1ccc2c(c1)OCO2,1.4%,nt,nt,nt,2.0%
COc1ccccc1-c1nc(-c2ccncc2)no1,6.75µM*,2µM*,?,2µM*,12.6µM*
O=C(CSc1ncccn1)NC(=O)Nc1ccc2c(c1)OCCO2,23.9µM*,2.0%,9.6%,15.5%,7.9%
Fc1ccc(C(c2ccc(F)cc2)N2CCN(C/C=C\c3ccccc3)CC2)cc1,nt,nt,nt,nt,-11.2%[20.6 µM]
Cc1ccc(NC(=O)Cn2cnc3c(oc4ccccc43)c2=O)cc1Cl,-13.3%,nt,nt,nt,nt
O=C(O)c1ccc(NC(=S)NC(=O)c2ccc(-c3ccccc3)cc2)cc1,6.01µM*,20.6%,14.3%,?,0.3%
Cc1ccc(NC(=O)Cn2sc3nc(C)cc(C)c3c2=O)c(Cl)c1,10.7µM*,2.9%,0.8%,-3.9%,nt
Cc1ccccc1NC(=O)c1ccccc1NC(=O)c1ccccc1Cl,?,nt,nt,nt,-12.1%
Oc1ccc(/C=N/NC(=S)Nc2cccnc2)cc1,6.75µM*,3.16µM*,?,?,nt
COc1cccc(CC(=O)Nc2ccc(S(=O)(=O)N3CCCCC3)cc2)c1,nt,nt,-1.5%,nt,nt
Cc1ccc(OCC(=O)Nc2ccccc2C(N)=O)cc1,8.49µM*,2.51µM*,?,2.82µM*,nt
C/C(N)=C(/C#N)C(=O)CSc1nnc(-c2ccc3c(c2)OCO3)o1,0.269µM*,0.282µM*,0.581µM*,0.1µM*,1.12µM*
COc1ccccc1CNC(=O)c1cc2cc3ccc(Cl)cc3nc2o1,-9.2%,nt,nt,nt,-6.0%
Cc1ccc(NC(=O)CN2C(=O)CC(c3ccco3)Sc3ccccc32)cc1Cl (stereo not drawn),-14.1%,nt,nt,nt,-4.9%
O=Cc1cn(-c2ccccc2)nc1-c1ccc2c(c1)OCCO2,4.78µM*,11.1%,9.5%,16.5%,12.6µM*
O=C(Nc1ccc(-c2nc3ccccc3o2)cc1)c1ccc2c(c1)OCO2,4.9%,nt,nt,nt,-3.6%
CCCN(CCC)c1ncnc2c1cnn2-c1ccc(OC)cc1,2.39µM*,0.708µM*,1.16µM*,0.447µM*,?
Cc1nc(-c2ccc(NC(=O)C3CCCCC3)cc2)cs1,2.13µM*,3.16µM*,2.31µM*,2.82µM*,25.1µM*
CCN1CCc2c(sc(-n3cccc3)c2C(CCC(C)C)NC(=O)NCCC(=O)OC)C1 (stereo not drawn),-7.3%,nt,nt,nt,nt
CCCn1cc(NC(=O)c2cc(-c3ccccc3)on2)cn1,13.5µM*,18.3%,23.1µM*,?,22.6%
CCN1CCN(Cc2ccc(NC(=O)c3cc(NC(=O)c4cc(-c5ccc(OC)cc5)n[nH]4)cc(OC)c3)cc2C(F)(F)F)CC1,13.5µM*,-1.6%,7.9%,-1.7%,nt
O=C(NCc1cccc(F)c1)c1cccc(NC(=O)c2nsc3ccccc23)c1,8.49µM*,nt,nt,nt,nt
O=C(COC(=O)C12CC3CC(CC(O)(C3)C1)C2)Nc1ccccc1OC(F)F,?,7.4%,-1.2%,-4.2%,18.3%
O=C(CSc1ncnc2c1oc1ccccc12)c1cccs1,?,2.82µM*,?,3.98µM*,23.9%
COc1ccc(-c2cnnc(N/N=C/c3ccc(C)o3)n2)cc1,-2.7%,-5.6%,14.6%,-3.3%,-3.4%
SMILES,FLuc modulator,NPC1 promoter act,ELG1 genotoxic,Rab9 prom act,SMN2 splice up
O=C(Nc1ccccc1)Nc1ccc(C(=O)N2CCOCC2)cc1,13.5µM*,?,?,1.1%,20µM*
COc1ccc(/C=C2\CCC/C(=C\C=N\N(C)C)C2=O)cc1,10.7µM*,6.1%,4.8%,19.4%,-19.4%
COc1ccc(C(C(=O)NC(C)(C)C)N(C(=O)CCC(=O)Nc2cc(C)on2)c2cccc(F)c2)cc1 (stereo not drawn),-0.5%,-5.0%,5.1%,-2.6%,nt
Cn1cc(CNC(=O)c2cc(-c3ccc(Br)cc3)nc3ccccc23)cn1,?,8.2%,-10.1%,-0.2%,nt
O=C(NCC1CCCO1)c1sc2cc(Cl)ccc2c1Cl (stereo not drawn),10.7µM*,3.16µM*,?,2µM*,12.6µM*
Nn1c(SCc2ccccc2)nc2c(cnn2-c2ccccc2)c1=O,10.7µM*,?,?,3.16µM*,12.6µM*
O=C(CCN1C(=O)/C(=C\c2cccs2)SC1=S)Nc1ccc(C(=O)O)cc1,0.0%,-1.6%,11.7%,-4.2%,nt
O=C(Nc1cccc(C(F)(F)F)c1)c1cc(CN2CCOCC2)on1,-6.5%,nt,nt,nt,nt
COc1cccc(C(=O)Nc2ccc(-c3nnc(-c4ccco4)o3)cc2)c1,0.3%,-3.6%,16.0%,28.2%,-24.8%
Cc1ccc(NC(=O)c2csc(-c3ccccc3)c2C)cc1,0.0953µM*,0.112µM*,?,0.316µM*,-3.7%
CCN1CCN(Cc2ccc(NC(=O)c3cc(NC(=O)c4ccno4)cc(OC)c3)cc2C(F)(F)F)CC1,-2.6%,-2.7%,-3.2%,-6.4%,nt
COC(=O)c1ccc(CNC(=O)CSC2=NCCS2)cc1,-6.5%,-1.1%,-3.1%,0.2%,8.6%
COc1ccc(/C=N/NC(=O)c2cc3cc(OC)c(OC)cc3[nH]2)cc1,?,-1.9%,1.3%,0.3%,nt
COc1cccc(C(=O)NCCc2csc3nc(-c4ccccc4F)nn23)c1OC,-3.4%,nt,nt,nt,nt
COc1ccc(C(=O)n2nc(-c3ccco3)nc2NCc2cccs2)cc1,0.3%,nt,nt,nt,?
CC1(C)CC(=O)C(N=Nc2ccc(-c3ccccc3)cc2)=C(O)C1,2.13µM*,5.4%,?,14.9%,18.3%
CC(C)Cc1nnc(NC(=O)CSc2nc(-c3ccccc3)cc(=O)[nH]2)s1,12µM*,0.3%,-2.7%,3.7%,nt
COc1cccc(CNc2sc3c(c2C(=O)Nc2ccc(OC)cc2OC)CCC3)c1,-17.1%,nt,nt,nt,nt
COc1cc(/C=N/NC(=O)c2ccc(-c3ccccc3)cc2)cc(OC)c1OC,10.7µM*,8.5%,-6.9%,12.6%,19.0%
CCN(Cc1nc(-c2cccc(C)c2)no1)S(=O)(=O)c1ccc(C)cc1,-10.7%,nt,nt,nt,-7.7%
COc1ccc(OC)c(-c2noc(CSc3nnc(Cc4ccccc4)n3-c3cccc(C)c3)n2)c1,-18.9%,nt,nt,nt,-10.0%
CCN(CCCNC(=O)CSc1cc(=O)n(CC)c2ccccc12)c1ccccc1,-14.2%,nt,nt,nt,-2.7%
COc1ccc(/C=C2\CCc3ccccc3C2=O)cc1O,0.338µM*,-1.5%,3.66µM*,3.0%,nt
CC(C)OC(=O)c1ccc(COC(=O)c2cccc(-c3nnc(-c4ccccc4)o3)c2)cc1,?,2.24µM*,?,2.51µM*,5.01µM*
COc1ccc(NC(=O)c2ccco2)cc1NC(=O)c1cc2ccccc2o1,-2.6%,-2.2%,-14.1%,10.1%,nt
SMILES,FLuc modulator,NPC1 promoter act,ELG1 genotoxic,Rab9 prom act,SMN2 splice up
CN(C)c1ccc(CNc2ccccn2)cc1,13.5µM*,?,?,?,nt
COCC(C)n1c(C)cc(C(=O)COC(=O)c2nn(C)c(=O)c3ccccc23)c1C (stereo not drawn),nt,nt,-1.4%,nt,nt
Clc1cccc(CSc2ncn(-c3ccccc3)n2)c1,19µM*,16.0%,?,22.3%,?
Cc1cccc(Cn2nnc3c(=O)[nH]c(C4CCN(C(=O)c5ccc(F)cc5)CC4)nc32)c1,4.0%,nt,nt,nt,-2.6%
c1cc(NNc2cccc(-c3nn[nH]n3)c2)cc(-c2nn[nH]n2)c1,nt,nt,nt,nt,-6.7%[9.22 µM]
Clc1ccccc1N=C1NN=C(c2cccs2)CS1,12µM*,3.16µM*,?,2µM*,8.91µM*
O=C(Nc1nnc(-c2ccncc2)o1)c1ccccc1,?,9.3%,2.6%,11.2%,20.8%
CCOC(=O)Cc1csc(N)n1,-0.7%,-0.9%,1.1%,10.0%,-4.4%
Nc1cccc2c1C(=O)N(C(=O)/C=C/c1cccc(F)c1)C2=O,21.3µM*,-8.3%,-0.3%,-4.5%,15.2%
